Compounds without any hit were thinned out: in the full panel of roughly 83,000, 20% have a hit.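 Note: values are percent growth. 100 is the growth of untreated cells, values between 100 and 0 indicate rising inhibition; between -100 and 0 indicates cell death.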 Calls of active or inactive are those of the source. How the source made its calls: active means growth percent below 10; inactive means the rest.
Each compound was assayed on NCI-H226 lung (assay: NCI-60 one-dose screen, 48 h (100 = growth as untreated, 0 = no growth, -100 = all killed)). Details: 10 µM unless noted.

**Q.** Which growth does the source give for Cc1ccc(OCCOCCOCCOCCOc2ccc(C)n(O)c2=S)c(=S)n1O here?
**A.** The growth was 7.35% (active).

**Q.** With CCN(CC)CCCC(Nc1c2ccc(Cl)cc2nc2ccc(OC)cc12)c1ccncc1 (centres undefined) as the compound, how does the growth read?
**A.** Its growth is 94.5% (inactive).

**Q.** How did the growth turn out when COc1cccc(C2C3=C(COC3=O)N(CCO)c3cc4c(cc32)OCCO4)c1 (centres undefined) was run?
**A.** The growth was 38.3% (inactive).

**Q.** Which growth does the source give for CN(C)CC1C(=O)O[C@H]2[C@H]1CC/C(COC(=O)NCc1ccc(Cn3c(=O)sn(CCCI)c3=O)cc1)=C\CC[C@@]1(C)O[C@@H]21 (some centres undefined) here?
**A.** The growth was -27.4% (active).

**Q.** CC(C)=CC(=O)C1C(=O)c2ccccc2C1=O was tested. Which growth did it give?
**A.** Its growth is 97.9% (inactive).

**Q.** Which growth does the source give for Cn1cc(-c2ccc3c(Nc4cccc(NC(=O)Nc5cccc(F)c5)c4)ncnc3c2)cn1 here?
**A.** The growth was 67.8% (inactive).

**Q.** For COc1cc2c(c(OC)c1OC)C(=O)CC(c1cccc(C(=O)Nc3ccc(Br)cc3)c1)O2 (centres undefined), which growth is on record?
**A.** Its growth is 37.6% (inactive).

**Q.** How did the growth turn out when COc1cc2nc3cc([N+](=O)[O-])ccc3c(NCCCNCCO)c2cc1OC was run?
**A.** Its growth is -39.5% (active).

**Q.** How did the growth turn out when CCOC(=O)C1=CCC(n2cc(F)c(=O)[nH]c2=O)O1 (centres undefined) was run?
**A.** The growth was 103% (inactive).

**Q.** Cc1nc2sc(C(=O)Nc3ccccc3)c(N)c2cc1C(O)c1ccccc1 (centres undefined) was tested. Which growth did it give?
**A.** The growth was 64% (inactive).

**Q.** How did the growth turn out when C=C(CNCCO)[C@@H]1CC[C@]2(CO)CC[C@]3(C)[C@H](CC[C@@H]4[C@@]5(C)CCC(NCCO)C(C)(C)[C@@H]5CC[C@]43C)[C@@H]12 (some centres undefined) was run?
**A.** Its growth is 96.5% (inactive).

**Q.** How did the growth turn out when COC(=O)CCc1c(/C=C2\N=C(c3ccc[nH]3)C=C2OC)[nH]c(C)c1C(=O)OCc1ccccc1 was run?
**A.** The growth was 19.6% (inactive).

**Q.** With CSc1nc(N)c2c(n1)NC(c1ccccc1)C1CCc3ccccc3C1=N2 (centres undefined) as the compound, how does the growth read?
**A.** The growth was 77.6% (inactive).

**Q.** How did the growth turn out when CC(CN)[C@@H]1CC[C@]2(CO)CC[C@]3(C)[C@H](CC[C@@H]4[C@@]5(C)CCC(NCCO)C(C)(C)[C@@H]5CC[C@]43C)[C@@H]12 (some centres undefined) was run?
**A.** The growth was 95.8% (inactive).

**Q.** O=S(=O)(c1ccc(NCSc2nc3ccccc3s2)cc1)c1ccc(NCSc2nc3ccccc3s2)cc1 was tested. Which growth did it give?
**A.** Its growth is 87.8% (inactive).

**Q.** Which growth does the source give for COc1ccc(Cn2cc(C(=O)N=Nc3c(O)[nH]c4ccc(Br)cc34)nn2)cc1 here?
**A.** The growth was 97.5% (inactive).

**Q.** How did the growth turn out when Oc1ccc(C(c2ccc(O)cc2)c2ccc(Cl)cn2)cc1 was run?
**A.** Its growth is -31% (active).

**Q.** For O=C(Nc1cccc(Cn2c(=O)[nH]c3ccc(Oc4ncccn4)cc3c2=O)c1)c1cccc(Cl)c1, which growth is on record?
**A.** The growth was 68.6% (inactive).

**Q.** Cc1ccc(C(=O)Nc2ccc(CN3CCN(C)CC3)c(C(F)(F)F)c2)cc1C#Cc1cnc(N)c2ccccc12 was tested. Which growth did it give?
**A.** The growth was 21.6% (inactive).

**Q.** Which growth does the source give for C[C@H]1c2ccccc2CN1CCCOc1cc2c(cc1OCC1CC1)C1(CCCC1)C(N)=N2 here?
**A.** The growth was 53.1% (inactive).

**Q.** For CC1=C2[C@@H](CC1)[C@]1(C)O[C@@](C(C)C)(C[C@H]1OC(=O)CO)[C@H]2OC(=O)CCCc1ccccc1, which growth is on record?
**A.** Its growth is 61.4% (inactive).

**Q.** Oc1ccc(Cc2ccc(O)c3ncccc23)c2cccnc12 was tested. Which growth did it give?
**A.** Its growth is 12.1% (inactive).

**Q.** C=C(c1ccc(OC)c(/C=C/C(=O)c2cc(OC)c(OC)c(OC)c2)c1)c1cc(OC)c(OC)c(OC)c1 was tested. Which growth did it give?
**A.** Its growth is -38% (active).

**Q.** Which growth does the source give for COc1ccc(-c2nc(SCCC(C)C)nc(N/N=C(/C)c3ccc(N)cc3)c2C#N)cc1 here?
**A.** The growth was 88.9% (inactive).

**Q.** CCCCC1=C(Br)C(=O)c2ncccc2C1=O was tested. Which growth did it give?
**A.** The growth was 97.8% (inactive).

**Q.** Which growth does the source give for COc1ccc(/C(C)=C(\c2ccc(Cl)cc2)c2ccc(OCCCN(C)C)cc2)cc1 here?
**A.** Its growth is 103% (inactive).

**Q.** With CC(=O)/C(Br)=C/c1ccc(Br)o1 as the compound, how does the growth read?
**A.** Its growth is 85.4% (inactive).

**Q.** How did the growth turn out when CC(C)n1nc(-c2ccc3oc(N)nc3c2)c2c(N)ncnc21 was run?
**A.** The growth was -28.2% (active).

**Q.** Which growth does the source give for CCCNNC(=O)c1ccc(CNC(=O)/C=C/c2ccccc2)cc1 here?
**A.** Its growth is 73.4% [2.5 µM] (inactive).

**Q.** For O=C(Nc1ncc(Cc2ccc(Cl)cc2)s1)C1=NCCCCN1, which growth is on record?
**A.** Its growth is 99.7% (inactive).

**Q.** How did the growth turn out when COc1cc2c(c(OC)c1OC)CCC(c1cccc(C(=O)Nc3ccc([N+](=O)[O-])cc3)c1)O2 (centres undefined) was run?
**A.** The growth was 48.3% (inactive).

**Q.** How did the growth turn out when C=CCn1c(SCC(=O)Nc2ccc(C(=O)/C=C/c3ccc(Cl)cc3)cc2)nnc1-c1ccccc1 was run?
**A.** Its growth is 94.7% (inactive).

**Q.** For c1ccc(Cn2cc3c(c2)-c2nc(Nc4ccccc4)ncc2CC3)cc1, which growth is on record?
**A.** The growth was 87.1% [100 µM] (inactive).

**Q.** Which growth does the source give for Clc1nc(N2CCC[N+]3(CC2)CC[N+]2(CCCNCC2)CC3)nc(N2CCC[N+]3(CC2)CC[N+]2(CCCNCC2)CC3)n1 (centres undefined) here?
**A.** The growth was 68.4% (inactive).

**Q.** C#C[C@]1(O)CC[C@H]2[C@@H]3CC=C4c5sc(-c6ccccc6)nc5CC[C@]4(C)[C@H]3CC[C@@]21C was tested. Which growth did it give?
**A.** The growth was 99.6% (inactive).

**Q.** With CCOC(=O)c1ccc2c(c1)[n+](=O)c(C(C)=O)c(C(F)(F)F)n2[O-] as the compound, how does the growth read?
**A.** The growth was 41.2% (inactive).

**Q.** How did the growth turn out when COc1ccc2c(O)cc3c(c2c1)[C@H](CCl)CN3C(=O)c1cc2cc(NC(=O)CCN3CCOCC3)ccc2[se]1 was run?
**A.** Its growth is -12.5% (active).

**Q.** O=C(/C=C/C12c3ccccc3C(c3ccccc31)C1C(=O)NC(=O)C12)c1cccs1 (centres undefined) was tested. Which growth did it give?
**A.** The growth was 73.4% (inactive).

**Q.** With O=C1c2cccnc2C(=O)c2c1c(C(=O)OCCCN1CCOCC1)c1ccccn21 as the compound, how does the growth read?
**A.** The growth was -6.42% (active).
